According to publication PMC4336329 (PLoS ONE, 2015):
In all, about 310,000 compounds went through this assay and about 14,000 (4.5%) showed an effect of 50% or more. The effect is printed as a negative number. This excerpt belongs to a sample that is enriched for strong results.

Target: human ether-à-go-go-related gene (hERG) potassium channel (human, UniProt Q12809)
Assay: primary screen, population patch clamp on CHO cells stably expressing hERG; higher = less effect of the substance
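Further: peak tail current of the secondary pulse compared with the same well before compound.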

Chain of human ether-à-go-go-related gene (hERG) potassium channel (Q12809 whole entry, looked up): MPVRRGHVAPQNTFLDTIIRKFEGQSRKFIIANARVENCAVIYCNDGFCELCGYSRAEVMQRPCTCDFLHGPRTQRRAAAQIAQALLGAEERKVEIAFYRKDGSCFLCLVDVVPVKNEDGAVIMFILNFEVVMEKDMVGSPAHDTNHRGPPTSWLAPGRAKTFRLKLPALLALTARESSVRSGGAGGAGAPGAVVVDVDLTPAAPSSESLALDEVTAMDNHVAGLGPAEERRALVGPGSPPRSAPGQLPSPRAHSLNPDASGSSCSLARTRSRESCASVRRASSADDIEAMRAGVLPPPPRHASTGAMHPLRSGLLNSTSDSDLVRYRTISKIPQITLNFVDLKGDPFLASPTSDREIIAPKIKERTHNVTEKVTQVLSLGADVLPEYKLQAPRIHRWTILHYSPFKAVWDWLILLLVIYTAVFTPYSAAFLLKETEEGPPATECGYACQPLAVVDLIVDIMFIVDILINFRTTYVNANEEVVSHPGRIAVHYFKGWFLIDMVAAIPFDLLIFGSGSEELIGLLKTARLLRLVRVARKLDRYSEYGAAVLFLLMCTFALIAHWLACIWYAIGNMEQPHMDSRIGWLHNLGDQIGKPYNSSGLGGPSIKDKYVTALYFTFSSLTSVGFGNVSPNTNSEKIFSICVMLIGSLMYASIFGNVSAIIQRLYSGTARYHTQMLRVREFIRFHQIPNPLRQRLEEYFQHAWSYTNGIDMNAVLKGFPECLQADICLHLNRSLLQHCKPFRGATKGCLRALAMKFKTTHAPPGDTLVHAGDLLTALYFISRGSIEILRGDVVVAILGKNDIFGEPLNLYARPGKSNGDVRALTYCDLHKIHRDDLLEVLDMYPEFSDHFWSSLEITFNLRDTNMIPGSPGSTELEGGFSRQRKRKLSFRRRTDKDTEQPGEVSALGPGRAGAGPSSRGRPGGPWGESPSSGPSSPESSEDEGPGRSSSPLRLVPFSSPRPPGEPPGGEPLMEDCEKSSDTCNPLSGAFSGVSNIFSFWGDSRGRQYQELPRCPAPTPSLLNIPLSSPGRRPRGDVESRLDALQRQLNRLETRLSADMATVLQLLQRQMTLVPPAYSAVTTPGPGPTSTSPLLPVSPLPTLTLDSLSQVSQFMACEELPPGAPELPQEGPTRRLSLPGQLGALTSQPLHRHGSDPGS

SMILES | hERG current change (%, negative = inhibition) at 10uM [%]
CS(=O)(=O)Nc1ccc(C(=O)N2CCN(c3ccccc3F)CC2)cc1 | -68.1
Cc1ccc(CCN2CC(C(=O)NCCCN3CCN(C)CC3)CC2=O)cc1 (centres unmarked) | -8.81
Cc1ccc(C)c(NC(=S)N2CCC(NC(=O)c3cccc(F)c3)CC2)c1 | 1.08
CCN1C(=NCCOC)N[C@@H](c2cccc(F)c2)C(C(=O)OC)=C1C | -14.3
Cc1c(N=C/C=C2/N(C)c3ccccc3C2(C)C)c(=O)n(-c2ccccc2)n1C | -38.1
C=CCn1c(SCC(=O)NCCc2ccccc2)nc2c([nH]c3ccccc32)c1=O | -3.29
CSc1cc(C)nc(N(C)C(C)=O)n1 | 27.1
CCN1CCN(C(=S)Nc2ccc3nc(N4CCN(CC)CC4)cc(C)c3c2)CC1 | -13.9
COc1cc(O)c(C(CCN2CCOCC2)c2cc(OC)c(OC)c(OC)c2)c(OC)c1 (centres unmarked) | 8.02
CC(Sc1nnc(COc2ccc(Cl)cc2)n1Cc1ccccc1)C(=O)O (centres unmarked) | 3.06
Cc1ccc(SCC(=O)NC2CC2)cc1 | 13.3
O=C(CSc1ccc2nnc(-c3ccccn3)n2n1)Nc1ccc(F)cc1F | -30.4
Cc1ccccc1-c1nc(SCc2ccccn2)c2c(=O)n(C)c(=O)n(C)c2n1 | 28.7
CCOc1ccc2c(c1)nc(C)n2C | 11.7
COc1ccc(C(=O)NCCCc2nc3ccccc3n2Cc2ccccc2C)cc1OC | -55.4
Cc1ccc(-n2c(=O)[nH]c3c(oc4ccccc43)c2=O)cc1 | -0.961
Cc1ccc(S(=O)(=O)N2CCCC2)cc1C(=O)NCc1ccccc1CN1CCCC1 | -52.3
O=C(CC(c1ccccc1)c1cc(Cl)ccc1O)NCCN1CCOCC1 (centres unmarked) | -42.1
O=C(CN1CCC(NC(=O)Cc2ccccc2)CC1)Nc1ccccc1Br | -29.2

SMILES | hERG current change (%, negative = inhibition) at 10uM [%]
COc1ccc(C(=O)N2CCN(c3ccc(C)c(C)c3)CC2)cc1OC | -6.14
COc1ccc(CN2CCC(N(CCc3ccccc3)Cc3ccccc3)CC2)c(OC)c1.O=C(O)C(=O)O | -74.5
O=C(Cc1ncc(C(F)(F)F)cc1Cl)NCc1cccnc1 | 17.1
Cc1nn(-c2ccccc2)c2c1C1(C(=O)Nc3ccccc31)N1C(=N2)Sc2ccccc21 (centres unmarked) | 0.952
CN(C)CCCNC(=O)/C(=C\c1ccc(-c2ccc(Br)cc2)o1)NC(=O)c1ccccc1 | -75.1
Cc1cc(NC(=O)CSc2nc(-c3ccc(Cl)cc3)cs2)no1 | -5.45
CCCCCCOC(=O)C(C#N)c1nc2ccccc2nc1N1CCN(C)CC1 (centres unmarked) | -74.7
O=C(NCCO)c1ccc2[nH]c3c(c2c1)CCCC3 | -0.0914
CC(=O)c1oc2ccccc2c1NC(=O)CN1CCCCC1.Cl | 7.19
CN(C)CCOCCSc1ccc(Cl)cc1.O=C(O)C(=O)O | -37.3
O=Cc1ccc(-n2nncc2-c2ccc([N+](=O)[O-])cc2)cc1 | -67.3
O=C(/C=C/c1ccccc1)N(Cc1cccc(Cl)c1)C1CCS(=O)(=O)C1 (centres unmarked) | -25.6
CCn1c(=O)n(CC(=O)NCc2ccccc2OC)c(=O)c2ccccc21 | 8.2
CN(C(=O)c1ccccc1C(=O)OCC(=O)Nc1ccc(OC(F)F)cc1)c1ccccc1 | -54
Cc1cccc(C(=O)N/C(=C\c2ccco2)C(=O)N2CCCC2)c1 | -18.6
Cc1ccc(NC(=S)N(Cc2cccs2)Cc2cc3cccc(C)c3[nH]c2=O)cc1 | -9.88
Cc1ccc(NC(=O)C2CCC(=O)N2C(=O)OCc2ccccc2)cc1 (centres unmarked) | -23.5
Cc1ccc(Cl)cc1N1CCN(CC(=O)Nc2ccc(CN3CCCCC3)cc2)CC1.Cl | -71.1
CC(OC(=O)c1ccncc1)C(=O)Nc1cccc(Cl)c1 (centres unmarked) | -23.2

SMILES | hERG current change (%, negative = inhibition) at 10uM [%]
CCOC(=O)N1CCC(N(CCN(C)C)C(=S)Nc2ccccc2OCC)CC1 | -8.05
O=C(CN(c1cccc(C(F)(F)F)c1)S(=O)(=O)c1ccccc1)N1CCOCC1 | -30.5
Cc1cc(C)n(CCNC(=O)CC2C(=O)NCCN2Cc2ccccc2C(F)(F)F)n1 (centres unmarked) | 8.81
Cc1cc(/C=N/O)c(C)n1-c1ccc(Br)cc1 | -34.2
COCCSc1ccccc1C(=O)Nc1ccccc1C(C)C | 3.89
Cc1ccccc1C1N(c2nccs2)C(=O)C2CCCN21 (centres unmarked) | -62.5
COc1ccc(-c2nc(C(=O)NCCCN3CCOCC3)cc3c2[nH]c2ccccc23)cc1OC | -72.2
O=C(O)C(F)(F)F.O=C1C(Cc2ccccc2)Nc2ncnc(N3CCN(c4ccccc4)CC3)c2N1Cc1ccc(Cl)cc1 (centres unmarked) | 0.92
Cc1ccc(OCCOC(=O)c2nc3nccc(C)n3n2)cc1 | -18.4
Cl.Cn1c(=N)n(CC(O)c2cccc3ccccc23)c2ccccc21 (centres unmarked) | -67
COc1cccc(CCNC(=O)CC2C(=O)NCCN2Cc2ccc(C)o2)c1 (centres unmarked) | 15.7
COc1ccc(/C=C/C(=O)OCc2cccc([N+](=O)[O-])c2)cc1 | -9.66
COCCCNc1ncnc2c1nc1n2CCCC1 | 18.6
Cn1c(SCC(=O)N/N=C/c2ccc(O)c(O)c2)nc2ccccc21 | 4.68
CCn1ccnc1CNCc1cn(-c2cc(C)ccc2C)nc1-c1ccccc1 | -69.3
CCCOC(=O)C(C)n1cnc2scc(-c3ccc(C)cc3)c2c1=O (centres unmarked) | 6.79
COc1ccc(C)cc1Nc1n[n+](C)c(-c2c3ccccc3cc3ccccc23)s1.[Cl-] | 13.3
COc1ccc(OC)c(C2=Nn3c(nnc3-c3ccncc3)SC2)c1 | -24.3
